Fold change, cell count and z-score data for 23 molecules are collected here from PubChem BioAssay.

Each structure is given as a SMILES string. “And” between values parts separate entries of the source, which are not always exact repeats. Identical values can stand only once. The source made the active and inactive calls.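 The calls were made as follows, unless noted: active = compounds whose cell count with miR-34 switched on is under 0.7 times the count with it off; inactive = the rest.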

Assay [1] in a line: sensitizers of A549 cells to miR-34 induction, primary screen, imaging, A549 dox-inducible miR-34, nuclei and caspase counts (AID 1347080). The following applies: A549 miR-34 inducible, Hoechst nuclei count, 48 h.
The nature of assay [2]: survival rescue of mitochondrial mutant cells in low glucose, primary screen, MELAS cybrids, Rieske KO mouse fibroblasts, CellTiter-Glo (AID 1508586;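 active = mean z-score across replicates of 1.96 or higher in either the MELAS or the Rieske mutant cell line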;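 also: z relative to plate mean and SD of compound and empty wells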).
Setting [3] is: stronger effect = lower value, cell number ratio, induced over uninduced.
[4] abbreviates: measured here: relative caspase fold change +Dox/-Dox.
Setting [5] is: measured here: total cells with miR-34 induction, stronger effect = lower value.
Setting [6] is: measured here: total cells without miR-34 induction.
Setting [7] is: MELAS cybrid survival, CellTiter-Glo 48 h, stronger effect = higher value.
Where [8] appears, read: Rieske KO mouse fibroblast survival, CellTiter-Glo 72 h.
Also: test concentration not given here.

Turning to `C#CCC(Cc1cnc2nc(N)nc(N)c2n1)c1ccc(C(=O)NC(CCC(=O)O)C(=O)O)cc1` (stereo not drawn), the fold change is 1.12 (inactive) in assay [1] (setting [3]) and 0.784 in assay [1] (setting [4]). Further, the figures for the cell count in assay [1] (setting [5]) and in assay [1] (setting [6]) were 2390 and 2130, respectively. For the same molecule, the z-score is -0.188 (inactive) in assay [2] (setting [7]) and 0.624 in assay [2] (setting [8]).

Consider `CC(C)CN(C[C@H](O)[C@@H](Cc1ccccc1)NC(=O)O[C@@H]1CO[C@H]2OCC[C@H]21)S(=O)(=O)c1ccc(N)cc1`, for which the values for the fold change in assay [1] (setting [3]) and in assay [1] (setting [4]) were 0.938 (inactive) and 0.791, respectively. Also, the cell count in assay [1] (setting [5]) came to 7440; in assay [1] (setting [6]), 7930. The z-score in assay [2] (setting [7]) was -0.364 (inactive); in assay [2] (setting [8]) it was 0.28.

Turning to `CS(=O)(=O)c1ccc(C(O)C(CF)NC(=O)C(Cl)Cl)cc1` (stereo not drawn), the fold change is 0.937 (inactive) in assay [1] (setting [3]) and 0.642 in assay [1] (setting [4]). Further, the figures for the cell count in assay [1] (setting [5]) and in assay [1] (setting [6]) were 8270 and 8820, respectively. The z-score in assay [2] (setting [7]) was 0.0143 (inactive); in assay [2] (setting [8]) it was -0.0314.

In the case of `CCOC(=O)Nc1cc(-c2ccc(C)c(NS(C)(=O)=O)c2)nn2c(C)nnc12`, the fold change in assay [1] (setting [3]) is 1.01 (inactive); in assay [1] (setting [4]), 0.716. In addition, the cell count in assay [1] (setting [5]) stood at 4010; in assay [1] (setting [6]), 3970. The figures for the z-score in assay [2] (setting [7]) and in assay [2] (setting [8]) were -0.585 (inactive) and -4.44, respectively.

For the molecule `COC(=O)C1=COC(OC2OC(CO)C(O)C(O)C2O)[C@H]2C(CO)=CC[C@H]12` (stereo partly drawn), the fold change in assay [1] (setting [3]) was 0.942 (inactive); in assay [1] (setting [4]) it was 0.842. Besides, the cell count in assay [1] (setting [5]) is 7570; in assay [1] (setting [6]), 8040. Besides, the values for the z-score in assay [2] (setting [7]) and in assay [2] (setting [8]) were -0.247 (inactive) and -0.0973, respectively.

Turning to `CN1CCc2nc(C(=O)NC3CC(C(=O)N(C)C)CCC3NC(=O)C(=O)Nc3ccc(Cl)cn3)sc2C1` (stereo not drawn), the fold change was 0.965 (inactive) in assay [1] (setting [3]) and 0.478 in assay [1] (setting [4]). For the same molecule, the results for the cell count in assay [1] (setting [5]) and in assay [1] (setting [6]) were 8860 and 9180, respectively. In addition, the z-score in assay [2] (setting [7]) was -0.402 (inactive); in assay [2] (setting [8]) it was -0.373.

`CC(CS)C(=O)N1CCCC1C(=O)O` (stereo not drawn): the results for the fold change in assay [1] (setting [3]) and in assay [1] (setting [4]) were 1.01 (inactive) and 0.525, respectively. The values for the cell count in assay [1] (setting [5]) and in assay [1] (setting [6]) were 8320 and 8250, respectively. Besides, the values for the z-score in assay [2] (setting [7]) and in assay [2] (setting [8]) were -0.2 (inactive) and -0.263, respectively.

In the case of `CC1C[C@H]2[C@@H]3CCC4=CC(=O)C=C[C@]4(C)[C@]3(F)C(O)C[C@]2(C)[C@]1(O)C(=O)CO` (stereo partly drawn), the fold change was 0.886 (inactive) and 0.91 (inactive) in assay [1] (setting [3]); 0.577 and 0.802 in assay [1] (setting [4]). Moreover, the cell count in assay [1] (setting [5]) is 5440 and 5070; in assay [1] (setting [6]), 6140 and 5570. Besides, the z-score was -0.338 (inactive) and -0.534 (inactive) in assay [2] (setting [7]); 0.031 and -0.0341 in assay [2] (setting [8]).

Consider `CC(C)C(N)C(=O)OCC(CO)OCN1C=NC2C(=O)NC(N)=NC21` (stereo not drawn), for which the fold change is 0.916 (inactive) in assay [1] (setting [3]) and 0.625 in assay [1] (setting [4]). Besides, the cell count was found to be 8420 in assay [1] (setting [5]) and 9190 in assay [1] (setting [6]). The values for the z-score in assay [2] (setting [7]) and in assay [2] (setting [8]) were -0.0737 (inactive) and -0.153, respectively.

Turning to `Cc1ccc(NCCCc2ccccc2)c(N)c1`, the fold change was 0.882 (inactive) in assay [1] (setting [3]) and 0.496 in assay [1] (setting [4]). Moreover, the figures for the cell count in assay [1] (setting [5]) and in assay [1] (setting [6]) were 7500 and 8510, respectively. The values for the z-score in assay [2] (setting [7]) and in assay [2] (setting [8]) were -0.425 (inactive) and 0.263, respectively.

Consider `Cc1cncc(CN2CCC(=C3c4ccc(Cl)cc4CCc4cccnc43)CC2)c1`, for which the fold change in assay [1] (setting [3]) was 1.04 (inactive); in assay [1] (setting [4]), 0.52. For the same molecule, the cell count in assay [1] (setting [5]) came to 6230; in assay [1] (setting [6]), 6000. For the same molecule, the z-score was -0.369 (inactive) in assay [2] (setting [7]) and -0.161 in assay [2] (setting [8]).

On to `CC1C[C@H]2[C@@H]3CC(F)C4=CC(=O)C=C[C@]4(C)[C@]3(F)C(O)C[C@]2(C)[C@@]1(O)C(=O)CO` (stereo partly drawn), for which the fold change in assay [1] (setting [3]) is 0.843 (inactive); in assay [1] (setting [4]), 1.01. Moreover, the cell count in assay [1] (setting [5]) is 4530; in assay [1] (setting [6]), 5380. Also, the z-score in assay [2] (setting [7]) was -0.358 (inactive); in assay [2] (setting [8]) it was -0.303.

`CC(=O)Nc1ccc(NC(=S)NC(=O)c2ccc(C(C)(C)C)cc2)cc1`: the fold change in assay [1] (setting [3]) is 1 (inactive) and 1.05 (inactive); in assay [1] (setting [4]) it was 1.21 and 0.561. Further, the cell count in assay [1] (setting [5]) was 1820 and 1680; in assay [1] (setting [6]), 1820 and 1600. The z-score was -0.38 (inactive) in assay [2] (setting [7]) and 0.0517 in assay [2] (setting [8]).

Turning to `CC(=O)OC1C[C@@H]2CC[C@@H]3[C@@H](CC[C@]4(C)C(OC(C)=O)C([N+]5(C)CCCCC5)C[C@@H]34)[C@@]2(C)CC1N1CCCCC1` (stereo partly drawn), the fold change in assay [1] (setting [3]) was 0.894 (inactive); in assay [1] (setting [4]) it was 1.12. The cell count in assay [1] (setting [5]) came out at 8090; in assay [1] (setting [6]), 9050. The z-score in assay [2] (setting [7]) was -0.47 (inactive); in assay [2] (setting [8]), -0.53.

Take `CCNC(=O)CCCC=CCC1C(O)CC(O)C1C=CC(O)CCc1ccccc1` (stereo not drawn): the fold change in assay [1] (setting [3]) was 0.925 (inactive); in assay [1] (setting [4]) it was 0.991. The cell count in assay [1] (setting [5]) turned out to be 6700; in assay [1] (setting [6]), 7250. Further, the figures for the z-score in assay [2] (setting [7]) and in assay [2] (setting [8]) were -0.401 (inactive) and -0.137, respectively.

Take `Cc1cc(C(C)Nc2ccccc2C(=O)O)c2nc(N3CCOCC3)cc(=O)n2c1` (stereo not drawn): the values for the fold change in assay [1] (setting [3]) and in assay [1] (setting [4]) were 0.956 (inactive) and 0.866, respectively. In addition, the cell count was 5770 in assay [1] (setting [5]) and 6030 in assay [1] (setting [6]). Moreover, the values for the z-score in assay [2] (setting [7]) and in assay [2] (setting [8]) were -0.296 (inactive) and -0.288, respectively.

`CC(C)CC(NC(=O)C(CCc1ccccc1)NC(=O)CN1CCOCC1)C(=O)NC(Cc1ccccc1)C(=O)NC(CC(C)C)C(=O)[C@@]1(C)CO1` (stereo partly drawn): the fold change in assay [1] (setting [3]) is 0.898 (inactive); in assay [1] (setting [4]), 1.94. Also, the cell count was 778 in assay [1] (setting [5]) and 867 in assay [1] (setting [6]). Moreover, the figures for the z-score in assay [2] (setting [7]) and in assay [2] (setting [8]) were -0.243 (inactive) and -3.69, respectively.

Turning to `CC1(C)S[C@H]2C(NC(=O)C(N)c3ccccc3)C(=O)N2C1C(=O)O` (stereo partly drawn), the fold change was 0.913 (inactive) in assay [1] (setting [3]) and 0.727 in assay [1] (setting [4]). The cell count in assay [1] (setting [5]) was found to be 8130; in assay [1] (setting [6]), 8910. The z-score in assay [2] (setting [7]) is -0.295 (inactive); in assay [2] (setting [8]), -0.19.

Regarding `COc1cc2c(cc1Cc1cccc(Cl)c1F)c(=O)c(C(=O)O)cn2C(CO)C(C)C` (stereo not drawn), the figures for the fold change in assay [1] (setting [3]) and in assay [1] (setting [4]) were 0.611 (active) and 1.26, respectively. The values for the cell count in assay [1] (setting [5]) and in assay [1] (setting [6]) were 3970 and 6500, respectively. For the same molecule, the z-score was -0.198 (inactive) in assay [2] (setting [7]) and 0.532 in assay [2] (setting [8]).

In the case of `O=C(C=Cc1ccc(O)c(O)c1)c1ccc(O)cc1O`, the fold change in assay [1] (setting [3]) was 0.953 (inactive); in assay [1] (setting [4]), 0.45. For the same molecule, the cell count was found to be 8780 in assay [1] (setting [5]) and 9210 in assay [1] (setting [6]). The results for the z-score in assay [2] (setting [7]) and in assay [2] (setting [8]) were -0.304 (inactive) and -0.063, respectively.

Regarding `COc1cc2c(c(OC)c1OC)-c1c(cc3c(c1OC)OCO3)CC(C)C(C)C2` (stereo not drawn), the fold change in assay [1] (setting [3]) was 0.915 (inactive); in assay [1] (setting [4]), 1.02. For the same molecule, the cell count is 7770 in assay [1] (setting [5]) and 8490 in assay [1] (setting [6]). The z-score in assay [2] (setting [7]) is -0.0751 (inactive); in assay [2] (setting [8]), -0.149.

With `CC(CCC(=O)O)[C@H]1CC[C@H]2[C@@H]3C(O)C[C@@H]4CC(O)CC[C@]4(C)[C@@H]3CC[C@]12C` (stereo partly drawn), the fold change in assay [1] (setting [3]) was 0.91 (inactive); in assay [1] (setting [4]), 1.28. The cell count was found to be 8880 in assay [1] (setting [5]) and 9760 in assay [1] (setting [6]). Further, the z-score is -0.306 (inactive) in assay [2] (setting [7]) and 0.756 in assay [2] (setting [8]).

Regarding `Nc1nccc2c1ncn2C1C=C(CO)C(O)C1O` (stereo not drawn), the fold change in assay [1] (setting [3]) was 0.968 (inactive); in assay [1] (setting [4]), 0.366. The cell count came out at 4640 in assay [1] (setting [5]) and 4800 in assay [1] (setting [6]). Also, the z-score in assay [2] (setting [7]) is -0.724 (inactive); in assay [2] (setting [8]), -1.41.
